The text below walks through data of PubChem BioAssay (Tox21).

SMILES strings stand for the structures. Unmarked numbers belong to inactive results. Inconclusive results are not listed. The source made the active and inactive calls. Unless noted, calls come from the whole dose curve; as a rule, active = well fitted curve in the direction sought with a large enough effect in the repeat runs; inconclusive = weak or mixed curves; inactive = no such curve, though single readings can be large; an effect the other way counts as inactive or inconclusive.

The target of test [1] is Thyrotropin receptor (Homo sapiens) (UniProt P16473). Put plainly: qHTS assay to identify small molecule antagonists of the thyroid stimulating hormone receptor (TSHR) signaling pathway (AID 1259385; calls by dose curve; note: nearly all actives have a fitted effect of over 20% in size). The procedure, abridged: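 TSHR-HEK293 cells were plated and held 18 h at 37C/5% CO2, then given compound plus Ro20-1724 and stimulated with TSH at 1.5 ng/mL final. After 30 min at room temperature, cAMP was detected with cAMP-d2/anti-cAMP-cryptate (1 h) by fluorescence.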

Test [2] is described as follows: qHTS assay to identify small molecule agonists of the estrogen receptor alpha (ER-alpha) signaling pathway in the presence of an antagonist - cell viability counter screen (AID 1259386). Note: series mostly up to about 92 µM; nearly all actives have a fitted effect of over 30% in size. In outline: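 Compounds tested at 15 concentrations for 22 h at 37C alongside 10.0nM (final) ICI-182,780 antagonist, in VM7Luc4E2 cells grown in phenol red-free, charcoal-stripped medium. Viability read by CellTiter-Fluor fluorescence after 1 h reagent incubation.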
On the technique in general: qHTS replaces the single test concentration by a dilution series.

The target in test [3] is Progesterone receptor (Homo sapiens) (UniProt P06401). Put plainly: qHTS assay to identify small molecule agonists of the progesterone receptor (PR) signaling pathway (AID 1346784; calls by dose curve; note: nearly all actives have a fitted effect of over 30% in size). In outline: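 Compounds were tested for PR agonism in HEK 293T cells bearing a beta-lactamase gene under UAS control. Treatment lasted 16 hr at 37C; signal came from fluorescence of a FRET substrate.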

The target is the same in test [4]. Kind of test: qHTS assay to identify small molecule antagonists of the progesterone receptor (PR) signaling pathway (AID 1346795; active = well fitted inhibition curve with a large enough effect in the signal ratio in the repeat runs, not every such curve was filed as active; the % refers to the signal ratio; note: potency is the fitted concentration of half-maximal effect). The procedure, abridged: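 In HEK293T cells bearing the PR-UAS-bla reporter, compound effects on promegestone-driven (1 nM) beta-lactamase expression are assessed after 16 hr using a fluorescent FRET substrate incubated 2 hr at room temperature.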

Test [5] is described as follows: qHTS assay to identify small molecule antagonists of the progesterone receptor (PR) signaling pathway - cell viability counter screen (AID 1346798). For activity change, negative = cytotoxicity: series mostly up to about 92 µM. Note: nearly all actives have a fitted effect of over 50% in size. Note: potency is the fitted concentration of half-maximal effect. The procedure, abridged: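 Following a 4 hr attachment, PR-UAS-bla HEK293T cells in charcoal-stripped FBS medium were exposed to compounds with R5020 for 16 hr; CellTiter-Glo was added and luminescence read after 30 min at room temperature.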

The nature of test [6]: qHTS assay to identify small molecule agonists of the progesterone receptor (PR) signaling pathway - cell viability counter screen (AID 1346799; calls by dose curve; note: nearly all actives have a fitted effect of over 45% in size). In outline: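 Here, 3,000 PR-UAS-bla HEK293T cells per well were treated with compounds for 16 hr after a 6 hr preincubation at 37C and 5% CO2; cell viability is the CellTiter-Glo luminescence signal.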
The nature of test [7]: qHTS assay to identify small molecule antagonists of the TGF-beta/Smad signaling pathway - cell viability counter screen (AID 1346824). Note: nearly all actives have a fitted effect of over 50% in size. The procedure, abridged: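 SBE-bla HEK 293T cells were plated overnight at 37 C, then given compounds in DMSO plus TGF-beta1 (added as 0.25 ng/mL solution) for 5 hr. After the bla read, CellTiter-Glo was added to the same wells and luminescence read after 30 min at room temperature.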

Test [8] is described as follows: qHTS assay to identify small molecule agonists of the TGF-beta/Smad signaling pathway - cell viability counter screen (AID 1346829). Note: top concentration of the series differs between compounds; nearly all actives have a fitted effect of over 45% in size. In outline:
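Here the cytotoxicity of library compounds is measured in SBE-bla HEK 293T cells treated for 5 hr, using CellTiter-Glo added to wells already read for the beta-lactamase reporter.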

Test [9] is described as follows: qHTS assay to identify small molecule agonists of the TGF-beta/Smad signaling pathway (AID 1346859; active = well fitted activation curve with a large enough effect in the signal ratio in the repeat runs, not every such curve was filed as active; the % refers to the signal ratio; note: series mostly up to about 77 µM). In outline:
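Each well held 4,000 SBE-bla HEK 293T cells incubated overnight before compound addition; 5 hr later the cleavable FRET substrate went on for 2 hr at room temperature, and fluorescence was read at two emissions.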

Test [10] deals with Thyrotropin-releasing hormone receptor (Homo sapiens) (UniProt P34981). Put plainly: qHTS assay to identify small molecule antagonists of the thyrotropin-releasing hormone receptor (TRHR) signaling pathway (AID 1346877; active = well fitted inhibition curve with a large enough effect in the repeat runs, not every such curve was filed as active; note: series mostly up to about 51 µM). The procedure, abridged: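 Antagonist mode: after a 5 min room-temperature compound exposure, cells were stimulated with 1 nM (final) TRH. Dye-loaded TRHR-HEK293 cells were used, and calcium-dependent fluorescence was followed for 3 min, with 15-point titrations run in triplicate.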
% is set by controls: 0 for no effect and ±100 for the full control effect.

Chain of Thyrotropin-releasing hormone receptor (Homo sapiens) (P34981 whole entry, looked up): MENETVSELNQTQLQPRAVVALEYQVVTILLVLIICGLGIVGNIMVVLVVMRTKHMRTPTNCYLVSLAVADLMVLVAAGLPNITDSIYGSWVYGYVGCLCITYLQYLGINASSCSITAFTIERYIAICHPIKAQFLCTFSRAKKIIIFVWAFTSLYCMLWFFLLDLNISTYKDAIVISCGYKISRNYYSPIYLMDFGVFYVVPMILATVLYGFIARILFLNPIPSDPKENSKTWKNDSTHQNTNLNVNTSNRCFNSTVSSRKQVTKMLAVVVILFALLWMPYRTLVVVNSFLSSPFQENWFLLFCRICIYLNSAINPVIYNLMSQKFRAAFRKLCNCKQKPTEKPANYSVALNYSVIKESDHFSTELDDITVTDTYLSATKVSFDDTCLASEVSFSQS
Chain of Thyrotropin receptor (Homo sapiens) (P16473 whole entry, looked up): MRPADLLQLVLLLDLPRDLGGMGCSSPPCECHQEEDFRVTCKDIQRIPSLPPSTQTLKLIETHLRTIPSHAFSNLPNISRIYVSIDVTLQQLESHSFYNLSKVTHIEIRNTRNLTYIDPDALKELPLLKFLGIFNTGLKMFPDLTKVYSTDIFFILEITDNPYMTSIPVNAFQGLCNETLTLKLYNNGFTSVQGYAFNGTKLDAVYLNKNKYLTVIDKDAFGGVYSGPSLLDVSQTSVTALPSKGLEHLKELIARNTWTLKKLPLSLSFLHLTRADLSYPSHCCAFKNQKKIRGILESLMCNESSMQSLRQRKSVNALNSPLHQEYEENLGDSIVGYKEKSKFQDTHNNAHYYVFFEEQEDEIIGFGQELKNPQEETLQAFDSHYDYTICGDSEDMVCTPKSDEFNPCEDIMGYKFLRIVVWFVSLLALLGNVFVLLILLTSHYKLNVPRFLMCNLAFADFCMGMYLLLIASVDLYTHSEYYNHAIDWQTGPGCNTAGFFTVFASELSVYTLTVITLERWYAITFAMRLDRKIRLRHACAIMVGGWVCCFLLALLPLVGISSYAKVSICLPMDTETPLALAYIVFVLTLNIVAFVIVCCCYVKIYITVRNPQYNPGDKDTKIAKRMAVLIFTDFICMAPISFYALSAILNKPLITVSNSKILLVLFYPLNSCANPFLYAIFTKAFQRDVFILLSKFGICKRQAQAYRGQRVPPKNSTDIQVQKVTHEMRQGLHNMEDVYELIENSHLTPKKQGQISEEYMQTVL
Chain of Progesterone receptor (Homo sapiens) (P06401 whole entry, looked up): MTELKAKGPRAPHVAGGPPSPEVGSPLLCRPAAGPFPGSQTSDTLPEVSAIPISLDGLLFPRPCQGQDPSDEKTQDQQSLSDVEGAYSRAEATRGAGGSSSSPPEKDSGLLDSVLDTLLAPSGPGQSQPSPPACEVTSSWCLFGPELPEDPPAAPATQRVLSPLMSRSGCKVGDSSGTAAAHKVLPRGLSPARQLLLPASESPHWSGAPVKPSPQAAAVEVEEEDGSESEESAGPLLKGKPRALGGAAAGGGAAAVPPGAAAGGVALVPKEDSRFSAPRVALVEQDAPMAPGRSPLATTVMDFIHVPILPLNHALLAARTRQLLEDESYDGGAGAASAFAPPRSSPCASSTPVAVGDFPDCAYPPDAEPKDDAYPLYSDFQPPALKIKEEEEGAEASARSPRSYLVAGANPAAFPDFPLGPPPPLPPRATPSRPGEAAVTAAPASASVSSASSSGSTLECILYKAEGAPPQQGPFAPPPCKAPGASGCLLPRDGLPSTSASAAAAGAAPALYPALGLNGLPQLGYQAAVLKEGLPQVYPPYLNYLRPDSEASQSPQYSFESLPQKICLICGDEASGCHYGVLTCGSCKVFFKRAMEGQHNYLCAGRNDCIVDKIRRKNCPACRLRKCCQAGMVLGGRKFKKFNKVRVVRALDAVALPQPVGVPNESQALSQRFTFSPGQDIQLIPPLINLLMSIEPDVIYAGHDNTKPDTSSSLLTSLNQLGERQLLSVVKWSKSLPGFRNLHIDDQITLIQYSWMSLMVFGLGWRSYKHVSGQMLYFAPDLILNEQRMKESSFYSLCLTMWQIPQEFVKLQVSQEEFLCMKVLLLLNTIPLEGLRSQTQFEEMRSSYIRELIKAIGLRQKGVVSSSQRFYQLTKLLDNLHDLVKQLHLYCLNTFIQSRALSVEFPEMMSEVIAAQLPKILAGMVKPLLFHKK

As to `BrCCc1ccccc1`, the compound was classed as inactive in test [1] and in test [7]. Moreover, the Potency entry in test [2], in test [3], in test [4], in [5], in test [6] and in test [8] was “inactive” each time.

On to `CNC(=O)Oc1ccccc1C(C)C`, for which the outcome in test [1], in [7] and in [9] was inactive. The Potency entry in [2], in test [3], in test [4], in [5], in test [6] and in [8] was “inactive” throughout.

On to `CCNc1nc(NCC)nc(SC)n1`, for which the result in test [1], in [7] and in [9] was inactive. In addition, the Potency entry in test [2], in test [3], in [4], in [5], in [6] and in [8] was “inactive” in each case. Moreover, in test [10], the Potency result is “inactive”.

`CCC(=O)OC1(c2ccccc2)CCN(C)CC1`: the result in test [1], in test [7] and in test [9] was inactive. The Potency entry in test [2], in test [3], in test [4], in [5], in [6] and in test [8] was “inactive” each time. Also, the Potency entry in test [10] is “inactive”.

Regarding `O=[N+]([O-])c1cccc(CCl)c1`, the call in [1], in test [7] and in test [9] was inactive. Also, the Potency result in test [2], in test [3], in test [4], in test [5], in test [6] and in test [8] was “inactive” throughout. In test [10], the Potency result is “inactive”.

`C=C1CC[C@@]2(O)[C@H]3Cc4ccc(O)c5c4[C@@]2(CCN3CC2CC2)[C@H]1O5`: the compound was called inactive in [1], in test [7] and in test [9]. The Potency result in [2], in test [3], in test [4], in test [6], in [8] and in [10] was “inactive” in each case. In addition, in test [5], the Potency was 2.98 µM (active).

For `CCC(CC)(CNC(=O)CCCO)c1cccc(OC)c1`, the compound was classed as inactive in test [1], in test [7] and in [9]. Besides, the Potency entry in test [2], in test [3], in [4], in [5], in [6] and in [8] was “inactive” throughout. Also, the Potency entry in [10] is “inactive”.

In the case of `CN(CCO)CCO`, the result in test [1], in test [7] and in test [9] was inactive. Moreover, the Potency entry in test [2], in [3], in [4], in test [5], in test [6] and in test [8] was “inactive” throughout.

For the compound `C=C(C)[C@H]1CN[C@H](C(=O)O)[C@H]1CC(=O)O`, the outcome in test [1], in [7] and in test [9] was inactive. In addition, the Potency result in test [2], in test [3], in [4], in test [5], in [6] and in [8] was “inactive” in each case. Further, the Potency result in test [10] is “inactive”.

For `COP(=O)(O)OC`, the result in test [1], in test [7] and in test [9] was inactive. Also, the Potency entry in test [2], in test [3], in test [4], in [5], in test [6] and in [8] was “inactive” each time. For the same compound, the Potency entry in [10] was “inactive”.

For `ClCOCCl`, the compound was classed as inactive in test [1], in test [7] and in [9]. In addition, the Potency result in test [3], in test [4], in test [5], in test [6] and in [8] was “inactive” in each case.

As to `CCc1cc(OC)c(C[C@H](C)N)cc1OC`, the compound was classed as inactive in test [1], in test [7] and in test [9]. Further, the Potency result in [2], in test [3], in [8] and in test [10] was “inactive” each time.

As for `c1cncc([C@@H]2CCCCN2)c1`, the result in [1], in [7] and in test [9] was inactive. Besides, the Potency entry in [2], in [4], in [5], in test [6] and in [8] was “inactive” in each case.

For the compound `CC(=O)OCC1=C(C(=O)O)N2C(=O)[C@@H](N)[C@H]2SC1`, the activity change, negative = inhibition was 1.01% [at 19 µM] in [1] and 0.73% [at 18.9 µM] in [4]. Besides, the activity change, negative = cytotoxicity in [2] was -2.84% [at 19 µM]; in test [5], 2.66% [at 18.9 µM]; in [6] it was 3.69% [at 19 µM]; in test [8], -0.572% [at 15.8 µM]. Also, the viability change, negative = cytotoxic in test [7] was -0.755% [at 15.8 µM].

`O=C(O)CBr`: the outcome in [1], in test [7] and in test [9] was inactive. Besides, the Potency entry in [2], in test [4], in test [5], in test [6] and in test [8] was “inactive” in each case.

In the case of `CC(C)c1ccc(O)cc1`, the result in test [1], in [7] and in test [9] was inactive. Further, the Potency result in [3], in test [4], in test [5], in [6], in test [8] and in [10] was “inactive” in each case.

On to `Clc1cc2c(cc1Cl)Oc1cc(Cl)c(Cl)cc1O2`, for which the activity change, negative = inhibition is -3.4% [at 0.349 µM] in test [1] and 5.7% [at 0.348 µM] in test [4]. In addition, the activity change, negative = cytotoxicity in [2] was 0.532% [at 0.349 µM]; in test [5] it was -11.1% [at 0.348 µM]; in test [6] it was 4.69% [at 0.349 µM]. For the same compound, the viability change, negative = cytotoxic in test [7] is -2.55% [at 0.29 µM]. In test [9], the activation is 2% [at 0.29 µM].

Consider `NNC(N)=O`, for which the call in [1], in test [7] and in test [9] was inactive. Further, the Potency entry in test [2], in test [4], in test [6], in test [8] and in test [10] was “inactive” each time.

As for `BrCc1ccc(Br)cc1`, the outcome in test [1], in test [7] and in test [9] was inactive. Further, the Potency entry in test [2], in test [6], in test [8] and in test [10] was “inactive” throughout.

As for `CCOC(=O)C(Cl)Cc1cc(-n2nc(C)n(C(F)F)c2=O)c(F)cc1Cl` (stereo not drawn), the call in test [1], in [7] and in test [9] was inactive. Further, the Potency entry in [2], in test [4], in [6], in test [8] and in test [10] was “inactive” each time.

Turning to `CON(C)C(=O)Nc1ccc(Br)c(Cl)c1`, the compound was called inactive in test [1] and in test [7]. Also, the Potency entry in test [2], in test [3], in test [6] and in [10] was “inactive” each time.

Take `CCCOC(=O)Cc1ccc(OCC(=O)N(CC)CC)c(OC)c1`: the outcome in test [1], in test [7] and in [9] was inactive. Besides, the Potency result in test [2], in [3], in [6] and in [8] was “inactive” throughout.

On to `CCCCCCC(=O)CCCCCC/C=C/C[C@@H](O)[C@H](O)[C@@](N)(CO)C(=O)O`, for which the activity change, negative = inhibition is -2.59% [at 19 µM] in test [1] and 0.638% [at 18.9 µM] in test [4]. Besides, the activation in test [3] is -0.536% [at 19 µM]; in test [9] it was -6.21% [at 15.8 µM]. Also, the figures for the activity change, negative = cytotoxicity in [5], in [6] and in test [8] were -9.78% [at 18.9 µM], -2.82% [at 19 µM] and 4.19% [at 15.8 µM], respectively. For the same compound, the viability change, negative = cytotoxic in test [7] was -3.48% [at 15.8 µM].

Turning to `CCN1CCCC1CNC(=O)C(O)(c1ccccc1)c1ccccc1` (stereo not drawn), the compound was classed as inactive in test [1], in test [7] and in [9]. Besides, the Potency result in [2], in test [4], in [5] and in test [6] was “inactive” throughout.

Consider `O=c1[nH]c2ccccc2o1`, for which the call in test [1], in test [7] and in test [9] was inactive. Moreover, the Potency entry in test [2], in test [3], in test [4], in test [8] and in [10] was “inactive” in each case.

As to `CCCCOC(C)=O`, the result in test [1], in test [7] and in test [9] was inactive. The Potency entry in test [3], in test [4], in test [5], in test [6] and in test [8] was “inactive” throughout.

Take `CC(C)(N)Cc1ccccc1Cl`: the call in [1], in test [7] and in test [9] was inactive. For the same compound, the Potency result in test [2], in [4] and in [10] was “inactive” each time.

With `CCOC1Oc2ccc(OS(C)(=O)=O)cc2C1(C)C` (stereo not drawn), the outcome in [1] and in [9] was inactive. Besides, the Potency result in test [2], in test [3] and in [8] was “inactive” in each case. The Potency in test [4] is 30.4 µM (active).

With `C1CN2CCC1CC2`, the result in test [1], in [7] and in [9] was inactive. Also, the Potency entry in test [3], in test [4], in [5], in [6], in test [8] and in test [10] was “inactive” each time.
